Shown is part of a subset that was picked to be rich in the strongest signals.
What was measured:
Test in all cases: glycan array binding signal (z-score within array); higher = stronger binding
Details in all cases: glycan notation: IUPAC condensed, linker removed
[1] = target: Glc(a1-3)Glc(a1-3)Glc(a1-3)Glc
Method in brief: (§1)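 Negative Z-scores can be read as non-binding. The Z-score is calculated within each array and then averaged across arrays of one protein sequence at different concentrations or buffers and across linkers. Arrays, 3228 in all, were curated from the Consortium for Functional Glycomics database and kept only where the protein sequence was available.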

[2] = target: Glc(a1-4)Glc(a1-4)Glc(a1-4)Glc(a1-4)Glc(a1-4)Glc(a1-4)Glc(a1-4)Glc(a1-4)Glc(a1-4)Glc
Method in brief: as §1

[3] = target: Glc(b1-3)Glc(b1-3)Glc(b1-3)Glc(b1-3)Glc(b1-3)Glc
Method in brief: as §1

[4] = target: Glc(b1-3)Glc(b1-3)Glc(b1-3)Glc(b1-3)Glc(b1-3)Glc(b1-3)Glc(b1-3)Glc(b1-3)Glc(b1-3)Glc(b1-3)Glc
Method in brief: as §1

[5] = target: Glc(b1-3)Glc(b1-3)Glc(b1-3)Glc(b1-3)Glc(b1-3)Glc(b1-3)Glc(b1-3)Glc(b1-3)Glc(b1-3)Glc(b1-3)Glc(b1-3)Glc
Method in brief: as §1

[6] = target: Glc(b1-3)Glc(b1-3)Glc(b1-3)Glc(b1-3)Glc(b1-3)Glc(b1-3)Glc(b1-3)Glc(b1-3)Glc(b1-3)Glc(b1-3)Glc(b1-3)Glc(b1-3)Glc
Method in brief: as §1

[7] = target: Glc(b1-4)Glc(b1-4)Glc(b1-4)Glc(b1-4)Glc(b1-4)Glc(b1-4)Glc
Method in brief: as §1

[8] = target: Glc(a1-3)Glc(a1-3)Glc(a1-3)Glc(a1-3)Glc
Method in brief: as §1

[9] = target: Glc(a1-3)Glc(a1-3)Glc(a1-3)Glc(a1-3)Glc(a1-3)Glc(a1-3)Glc(a1-3)Glc(a1-3)Glc(a1-3)Glc(a1-3)Glc(a1-3)Glc
Method in brief: as §1

[10] = target: Glc(b1-2)Glc(b1-2)Glc(b1-2)Glc
Method in brief: as §1

[11] = target: Glc(b1-2)Glc(b1-2)Glc(b1-2)Glc(b1-2)Glc(b1-2)Glc(b1-2)Glc(b1-2)Glc(b1-2)Glc
Method in brief: as §1

[12] = target: Glc(b1-3)Glc(b1-3)[Glc(b1-6)]Glc(b1-3)Glc(b1-3)Glc(b1-3)Glc(b1-3)Glc(b1-3)Glc(b1-3)Glc
Method in brief: as §1

[13] = target: Glc(b1-4)Glc(b1-4)Glc
Method in brief: as §1

[14] = target: Glc(b1-4)Glc(b1-4)Glc(b1-4)Glc(b1-4)Glc(b1-4)Glc(b1-4)Glc(b1-4)Glc
Method in brief: as §1

[15] = target: Glc(b1-6)Glc(b1-6)Glc(b1-6)Glc
Method in brief: as §1

[16] = target: Xyl(b1-4)Xyl(b1-4)Xyl(b1-4)Xyl(b1-4)Xyl(b1-4)Xyl
Method in brief: as §1

[17] = target: Glc(a1-3)Glc(a1-3)Man(a1-2)Man(a1-2)Man(a1-3)[Man(a1-3)[Man(a1-6)]Man(a1-6)]Man(b1-4)GlcNAc
Method in brief: as §1

[18] = target: Glc(a1-4)Glc(a1-4)Glc(a1-4)Glc(a1-4)Glc
Method in brief: as §1

[19] = target: Glc(a1-4)Glc(a1-4)Glc(a1-4)Glc(a1-4)Glc(a1-4)Glc(a1-4)Glc
Method in brief: as §1

[20] = target: Glc(b1-3)Glc(b1-3)Glc(b1-3)Glc
Method in brief: as §1

B1: Lam16A (Thermotoga maritima), Q9WXN1 (protein)
chain: EQINNGTFDEPIVNDQANNPDEWFIWQAGDYGISGARVSDYGVRDGYAYITIADPGTDTWHIQFNQWIGLYRGKTYTISFKAKADTPRPINVKILQNHDPWTNYFAQTVNLTADWQTFTFTYTHPDDADEVVQISFELGEGTATTIYFDDVTVSPQ
Which “glycan array binding signal (z-score)” value [1] does the source give for B1 here?
The value was -0.373.

What about the “glycan array binding signal (z-score)” value [2] of the same binder?
Its value is -0.363.

And the “glycan array binding signal (z-score)” value [3]?
Its value is 1.79.

And the “glycan array binding signal (z-score)” value [4]?
Its value is 3.64.

What about the “glycan array binding signal (z-score)” value [5] of the same binder?
The value was 4.46.

And the “glycan array binding signal (z-score)” value [6]?
Its value is 4.88.

And the “glycan array binding signal (z-score)” value [7]?
Its value is -0.373.

B2: laminarinase (Bacillus halodurans), Q9KBL8 (protein)
chain: EETIELEGEVIPARLLSTKVKALNYDDYHNVLIDRCVEGGESIRGLGDGSWIAFHDINLEQPTNLLTVRAANENKQAVLEIRADRVDGPLVSQSVIPPTGGLQAWTTVTAQVNGETSEIRDLYLVFKGEFQLSWFSFS
For B2, which “glycan array binding signal (z-score)” value [8] is on record?
The value was -0.688.

What about the “glycan array binding signal (z-score)” value [9] of the same binder?
Its value is -0.654.

What about the “glycan array binding signal (z-score)” value [10] of the same binder?
Its value is 0.121.

And the “glycan array binding signal (z-score)” value [11]?
The value was 2.57.

What about the “glycan array binding signal (z-score)” value [5] of the same binder?
The value was 2.38.

And the “glycan array binding signal (z-score)” value [6]?
The value was 2.46.

What about the “glycan array binding signal (z-score)” value [12] of the same binder?
The value was 2.85.

What about the “glycan array binding signal (z-score)” value [13] of the same binder?
The value was -0.573.

What about the “glycan array binding signal (z-score)” value [14] of the same binder?
Its value is -0.428.

What about the “glycan array binding signal (z-score)” value [15] of the same binder?
The value was -0.324.

And the “glycan array binding signal (z-score)” value [16]?
Its value is -0.466.

B3: Malectin (Homo sapiens), Q14165 (protein)
chain: MLGAWAVEGTAVALLRLLLLLLPPAIRGPGLGVAGVAGAAGAGLPESVIWAVNAGGEAHVDVHGIHFRKDPLEGRVGRASDYGMKLPILRSNPEDQILYQTERYNEETFGYEVPIKEEGDYVLVLKFAEVYFAQSQQKVFDVRLNGHVVVKDLDIFDRVGHSTAHDEIIPMSIRKGKLSVQGEVSTFTGKLYIEFVKGYYDNPKVCALYIMAGTVDDVPKLQPHPGLEKKEEEEEEEEYDEGSNLKKQTNKNRVQSGPRTPNPYASDNSSLMFPILVAFGVFIPTLFCLCRL
What does the source list for B3?
glycan array binding signal (z-score) [17]: 5.02; glycan array binding signal (z-score) [18]: -0.172; glycan array binding signal (z-score) [19]: -0.012; glycan array binding signal (z-score) [20]: -0.337; glycan array binding signal (z-score) [13]: -0.412
